Rows were chosen to be rich in hits. Some 19% of all compounds tested hit in one or more screens of this group.
CHX counter: counter-screen for Shiga toxin inhibitors: cycloheximide protein synthesis inhibition | AID 2314 | max response, % | actives 12% (n = 300,000) | cell reporter, cycloheximide protein synthesis inhibition counterscreen; in the data active = max response mostly above about 13%, no sharp cut-off; inactive = mostly below about 14%; note: read at 38.3 µM for the half of the compounds with a filed dose; 0% is about no effect
Pf growth 48h: P. falciparum growth inhibition at 48 hours (one generation); P. falciparum luciferase growth in erythrocytes, 48 h; AID 504832; Potency, µM (doses to about 28.7 µM), for the others: at the top dose activity change, negative = inhibition, hits mostly inhibitors; actives 5.9% (n = 310,000); note: potency is the fitted concentration of half-maximal effect; % is set by controls: 0 for no effect and ±100 for the full control effect
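A one-generation exposure of luciferase-tagged malaria parasites in RPMI 1640/Albumax erythrocyte culture, 37 C and 5% CO2. Inhibition is inferred from decreased luminescence after adding detection reagent.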
Shiga inhibitor: blocks Shiga toxin action in Vero cells | Vero cells, Shiga toxin protein synthesis inhibition reporter | inhibition, % at 38.7 µM | actives 9.2% (n = 290,000); in the data active = inhibition mostly above about 28%, no sharp cut-off; inactive = mostly below about 43%; note: 0% is about no effect
Marburg entry inh: Marburg virus entry inhibition; Marburg virus pseudotyped entry inhibition, cell reporter; Potency, µM (titrated, usually from 37.8 µM), for the others: top-dose activity change, negative = inhibition, usual class: inhibitors; actives 1.8% (n = 300,000); calls by dose curve; tested in HEK293 cells; note: potency is the fitted concentration of half-maximal effect; % is set by controls: 0 for no effect and ±100 for the full control effect
Pf growth 96h: P. falciparum growth inhibition at 96 hour, primary screen for plastid delayed-death inhibitors | P. falciparum luciferase reporter growth, 96 h | Potency, µM (doses to about 28.7 µM), for inactives: top-dose activity change, negative = inhibition, usual class: inhibitors | actives 6.9% (n = 320,000) | AID 504834; note: potency is the fitted concentration of half-maximal effect; % is set by controls: 0 for no effect and ±100 for the full control effect
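Readout is luminescence from an integrated firefly luciferase in P. falciparum. Red cells, 2% hematocrit and 0.05% parasitemia final, were cultured with compound through two parasite generations (96 hours) at 37 C, 5% CO2.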
Lassa entry inh: Lassa virus entry inhibition; Lassa virus pseudotype entry inhibition, cell reporter; actives 1.2% (n = 300,000); Potency, µM (doses to about 37.9 µM), without a hit: top-dose activity change, negative = inhibition, usual class: inhibitors; calls by dose curve; tested in HEK293 cells; note: potency is the fitted concentration of half-maximal effect; % is set by controls: 0 for no effect and ±100 for the full control effect; nearly all actives have a fitted effect of over 50% in size
* = called active by the depositor; i = inactive; ? = inconclusive; nt = not tested or not shown; + = active, no number; [ ] = remark or other dose. Unless noted, calls come from the whole dose curve; as a rule, active = well fitted inhibition curve with a large enough effect; inconclusive = small, poorly fitted or top-dose-only effect, or another doubt; inactive = no such curve, though single readings can be large or run the other way.

SMILES | CHX counter | Pf growth 48h | Shiga inhibitor | Marburg entry inh | Pf growth 96h | Lassa entry inh
Cc1c(NC(=O)c2cccs2)cccc1-c1nc2ccccc2s1 | 17.7 | 30.4% | 23.2 | -4.2% | -7.3% | 1.3%
Cc1nnc(NC(=O)CSc2nnc3ncccn23)s1 | -4.4 | 2.2% | -10.1 | 11.3%[46.1 µM] | -2.7% | -16.4%[46.1 µM]
O=C1OC(Cc2ccccn2)C(O)=C1C1=NCCCN1 (centres undefined) | 27.6* | 74.1% | 80.8* | ? | 133.0% | ?
CC(C)(C)C(=O)Nc1ccc(C(=O)NNC(=O)Cc2ccccc2)cc1 | 14.8* | 20.9% | 11.5 | 6.4% | 2.94µM* | 14.3%
CC(C)/C=C/C(=O)N1CCCC(N2CCN(c3ccccc3F)CC2)C1 (centres undefined) | -3.7 | -2.2% | -7.0 | nt | ? | nt
COc1ccc(NC(=O)c2ccc(-n3cccn3)c([N+](=O)[O-])c2)cc1 | -0.5 | -4.4% | 26.8 | -2.5%[46.1 µM] | -3.8% | -2.1%
COc1cccc(/C=N/NC(=O)CNC(=O)C(c2ccccc2)c2ccccc2)c1O | 37.5* | ? | 70.5* | ? | ? | 10µM*
COc1ccc([N+](=O)[O-])cc1NC(=O)C(C)OC(=O)/C=C/c1ccco1 (centres undefined) | 17.4* | 9.1% | 35.6* | 13.5% | -18.9% | -30.4%
CCOC(=O)[C@H]1[C@H]2COc3ccc(OC)cc3[C@@H]2N2C(=O)CN(Cc3ccccc3)C(=O)[C@@]12C | nt | 10.4µM* | nt | nt | ? | nt
COCCNc1oc(COc2cccc(C)c2)nc1C#N | 19.2* | 36.2% | + | ? | -3.5% | 29.8%
COC(=O)C1=NN(c2ccccc2)C2(S1)SC(C(C)=O)=C(C)N2c1ccccc1 (centres undefined) | -2.7 | ? | -12.0 | -5.8% | 0.1% | -4.0%
COc1cccc(-c2nc(NCc3ccccc3)c3ccccc3n2)c1O | 6.2 | 14.7µM* | 13.6 | nt | ? | nt
COc1cccc(CNc2ncc(Br)cc2Br)c1O | 65.6* | 82.6% | 61.4* | ? | 108.3% | 7.4%
COC(=O)c1c(SCC(=O)Nc2cccc(C(F)(F)F)c2)[nH]c2ccccc2c1=O | nt | nt | nt | nt | nt | -9.6%[46.1 µM]
COc1ccc(NC(=O)C2CCN(C(=O)Nc3ccccc3)CC2)cc1S(=O)(=O)N(C)C | nt | ? | nt | 2.8% | ? | 11.6%
O=C(Nc1ccc(Br)cc1F)c1cccnc1 | 15.3 | 82.5% | 86.1* | -51.9% | 102.3% | -16.7%
O=C(Nc1nnc(-c2cccs2)s1)c1cccc(F)c1 | 18.9* | 172.9% | 58.8* | ? | -9.3% | ?
COc1ccc(NC(=O)CSc2nnc(-c3ccccc3Cl)n2Cc2ccco2)c(OC)c1 | -4.5 | ? | 1.6 | ? | nt | 5.0%
COC(=O)CSc1nc(C)cc(N2CCOCC2)n1 | 26.7 | 12.6% | 52.6* | -4.8%[46.1 µM] | 61.2% | 27.6%[46.1 µM]
CCC(=O)N1N=C(c2ccccc2)CC1c1ccccc1 (centres undefined) | -2.1 | ? | 1.2 | -4.7% | ? | -9.8%
S=c1[nH]nc(-c2cc(-c3ccco3)[nH]n2)n1-c1ccccc1Cl | 2.6 | 0.3% | 6.6 | 12.0% | -19.4% | 0.7%
Oc1ccccc1-c1nnc(COc2ccccc2)o1 | 26.7* | nt | 39.8 | nt | -23.6% | nt
CCOC(=O)c1c[nH]n(-c2ccc(C)cc2)c1=O | 20.9* | -3.4%[5.75 µM] | 48.2* | -1.3%[46.1 µM] | -13.0% | 3.2%[46.1 µM]
CCN(CC)c1ccc(C(=O)N/N=C(\C)c2ccc(O)cc2)cc1 | -1.4 | ? | -4.4 | -21.0% | 10.4µM* | ?
CCOC(=O)NN1C(=O)c2ccccc2NC1c1ccccn1 (centres undefined) | 10.0 | 8.1% | -4.2 | nt | 10.4µM* | nt
SMILES | CHX counter | Pf growth 48h | Shiga inhibitor | Marburg entry inh | Pf growth 96h | Lassa entry inh
CN1C(=O)/C(=C\c2ccccc2F)Sc2ccc(C(=O)NC3CCN(Cc4ccccc4)CC3)cc21 | 3.9 | 1.65µM* | -4.0 | nt | ? | nt
COC(=O)c1sccc1NC(=S)Nc1ccc(F)cc1 | -3.7 | 2.2% | -11.2 | -9.2% | -14.4% | 9.5%
Cc1ccc2nc(-c3c[nH]c4ccccc34)c(Nc3ccccc3C)n2c1 | nt | nt | nt | ? | nt | 7.6%[46.1 µM]
CCOc1ccc(N=C(NN)c2ccc3ccccc3n2)cc1 | 43.8* | 84.8% | 31.0* | ? | -2.8% | ?
CC[C@@H]1CCCCN1c1nc(-c2ccncc2)nc2ccccc12 | nt | nt | nt | 9.2µM* | nt | nt
Cc1nc(-c2noc(-c3cccc(Cl)c3)n2)c(C(F)(F)F)o1 | 4.5 | 34.1% | 18.3 | 20.5%[46.1 µM] | 54.2% | 17.0%[46.1 µM]
CCN1CCN(CCCNC(=O)c2cc3cc4ccc(OC)cc4nc3o2)CC1 | -4.9 | 13.1µM* | -22.4 | ? | 45.2% | 0.0%
O=C(CN1C(=O)C2(SCC(=O)N2c2ccc(F)cc2)c2ccccc21)NC1CCCCC1 (centres undefined) | nt | nt | nt | nt | nt | 0.7%[46.1 µM]
Fc1ccc(C(c2nnnn2Cc2cccs2)N2CCN(c3ccccc3)CC2)cc1 (centres undefined) | -2.8 | ? | -2.4 | ? | -28.7% | ?
CN(CC(=O)N1CCCC1)S(=O)(=O)c1cccc(Cl)c1 | 5.0 | ? | -4.6 | 5.0%[46.1 µM] | ? | 16.7%[46.1 µM]
CC1CCc2c(sc3nnn(CC(=O)Nc4ccc(Cl)cc4)c(=O)c23)C1 (centres undefined) | nt | nt | nt | nt | nt | 1.6%[46.1 µM]
Cc1nnc(-c2ccccc2)nc1N(C)C | -1.0 | 16.8% | 9.3 | -1.1%[46.1 µM] | 43.0% | 8.0%
CCc1c(O)nc(SCC(=O)N(CC)CC)[nH]c1=O | -5.6 | ? | 2.5 | -5.0%[46.1 µM] | 13.1µM* | -3.2%
NC(=O)c1ccsc1NC(=O)c1ccc(N2CCCC2=O)cc1 | 21.9 | 198.5% | 21.9 | nt | i | nt
CC(=O)NCCN1C(=O)S/C(=C\c2cccs2)C1=O | 13.8 | 52.8% | 9.6 | 28.5%[46.1 µM] | 76.1% | 20.3%
COc1ccc(NC(=O)CN(C)S(=O)(=O)c2ccc3c(c2)CC(C)N3C(C)=O)cc1OC (centres undefined) | -1.7 | -20.8% | -3.6 | nt | -12.8% | nt
Cn1c(=O)c2sccc2n2c(CCCC(=O)NCc3ccccc3)nnc12 | nt | nt | nt | nt | nt | 21.2%[46.1 µM]
COc1ccc2nc(NC(=O)c3ccccc3F)sc2c1 | 27.0* | 141.4% | 55.7* | nt | ? | nt
N#Cc1c(-c2ccccc2)nc(SCC(=O)N(c2ccccc2)c2ccccc2)[nH]c1=O | -3.8 | 8.4% | -8.0 | ? | 13.1µM* | 3.3%
CS(=O)(=O)Nc1nc2ccccc2[nH]1 | 4.4 | 8.4% | -2.8 | nt | 56.9% | nt
